# Measurements as given in PubChem BioAssay (EPA / NIEHS).
# Active and inactive are the calls of the source. How the source made its calls: active means hit-call score of the fitted dose curve at least 0.9, where 1 is the maximum; inactive means score below 0.9.
# Read-out: Interferon-gamma inducible Protein 10 (IP10), CXCL10 (gene 3627)
# Test: BSK_BE3C_IP10: BioMAP Diversity Plus: BE3C Assay for Interferon-gamma inducible Protein 10 (IP10) Biomarker Activity (AID 2283034)
# Conditions: primary human bronchial epithelial cells; actives raise or lower the signal
# Method: BSK_BE3C is a cell-based, multiplexed-readout assay that uses bronchial epithelial cell, a human lung primary cell, with measurements taken at 24 hours after chemical dosing in a 96-well plate.BSK_BE3C_IP10 is an assay component measured in the BSK_BE3C assay. It measures IP-10 antibody related to regulation of gene expression using ELISA technology.Data from the assay component BSK_BE3C_IP10 was analyzed into 1 assay endpoint. This assay endpoint, BSK_BE3C_IP10, was analyzed with bidirectional fitting relative to DMSO as the negative control and baseline of activity. Using a type of binding reporter, gain or loss-of-signal activity can be used to understand changes in the signaling as they relate to the gene CXCL10. Furthermore, this assay endpoint can be referred to as a primary readout, because this assay has produced multiple assay endpoints where this one serves a signaling function. To generalize the intended target to other relatable targets, this assay endpoint is annotated to the cytokine intended target family, where the subfamily is chemotactic factor.
# The levels of cell surface (or secreted, indicated by the prefix "s") biomarker endpoints were measured by ELISA. Overt cytotoxicity to cells in confluent adherent cultures (all systems other than the BT system) was assessed by measuring total protein levels using sulforhodamine B (SRB) staining in parallel cultures at the time of biomarker measurements, indicated as SRB endpoints. For proliferation assays for adherent cell types, individual cell types are cultured at sub-confluence and relative cell numbers quantified by SRB staining at time points optimized for each system (48 h: 3C and CASM3C systems; 72 h: BT and HDF3CGF systems; 96 h: SAg system). SRB was performed by staining cells with 0.1% SRB after fixation with 10% TCA and reading wells at 560 nm.Viability and proliferation of PBMC (T cells) was quantified by Alamar Blue reduction for the SAg and BT systems. For PBMC viability (referred to as PBMC Cytotoxicity within the assay endpoint names), cells were plated (75,000/well in a 96-well plate) and then chemical samples added for 1 h before addition of activators, SEB and TSST-1 (20 ng/mL final concentration each). Cells were incubated for 90 h. Then, Alamar Blue (20 uL/well) (Invitrogen, Cat DAL1100) was added for 6 h, and the plates were read with a fluorescence microplate reader at 546/580 nm (excitation/emission). For PBMC proliferation, cells were plated and activated as above but incubated for only 16 h prior to addition of Alamar Blue. Plates were read after 6 h.
SMILES,outcome,AC50
Cc1cccc2ccccc12,inactive,
CC[C@H](NC(=O)c1cc(F)ccc1NS(=O)(=O)c1cccc2cccnc12)c1ccccc1,inactive,
CCN(Cc1cccnc1)C(=O)c1cccc(Cl)c1[C@]1(C)C(=O)N(Cc2ccc(OC)cc2OC)c2ccc(Cl)cc21,,12.1 µM (active)
CCCCCCCCOC(=O)c1cc(O)c(O)c(O)c1,,29.8 µM (active)
O=c1ccc2ccccc2o1,inactive,
CN(C)C(=O)C1(N2CCCCC2)CCN(CC[C@@]2(c3ccc(Cl)c(Cl)c3)CN(C(=O)c3ccccc3)CCO2)CC1,,16.4 µM (active)
Cc1occc1C(=O)Nc1ccc(C(=O)N2CCC(F)(F)/C(=C\C(=O)N3CCC(N4CCCCC4)CC3)c3ccccc32)cc1,inactive,
CCCCCCCCCC(=O)O,inactive,
O=C(OCCCCCCOC(=O)c1ccccc1)c1ccccc1,inactive,
Oc1ccc2ccccc2c1,,32.5 µM (active)
OCCO,inactive,
COCC(C)OCC(C)OCC(C)O (stereo not given),inactive,
CCCCCCCCN(C)CCCCCCCC,inactive,
Oc1ccccc1,inactive,
O=CCCCC=O,inactive,
c1ccc(C[n+]2cccc3ccccc32)cc1,,30.2 µM (active)
O=C(O)Cn1c(=O)n(Cc2ccc(Br)cc2F)c(=O)c2ccc(Cl)cc21,inactive,
CCCCCCCC[Si](OCC)(OCC)OCC,,26.3 µM (active)
CCCCCCCCCCCCO,,30.8 µM (active)
CN1C(=O)N(c2ccccc2Br)Cc2cnc(Nc3ccc4c(c3)OCC(CO)O4)nc21 (stereo not given),,19.3 µM (active)

SMILES,outcome,AC50
O=C=NCCCCCCN=C=O,inactive,
CCCCCc1ccc(N)cc1,inactive,
O=C(O)c1ccccc1C(=O)OCc1ccccc1,inactive,
Cc1cc2c(cc1C(F)(F)F)N(C(=O)Nc1ccc(Oc3cccnc3C)nc1)CC2,,13.1 µM (active)
CC(C)(O)c1ccc(CNC(=O)c2cccnc2Oc2ccc3nonc3c2)cc1,inactive,
Cc1ncc(CO)c(CO)c1O,inactive,
CN(C[C@@H](CC[N+]12CCC(C3CCCCC3)(CC1)CC2)c1ccc(Cl)c(Cl)c1)C(=O)c1cc(C(F)(F)F)cc(C(F)(F)F)c1,,13.1 µM (active)
O=C1c2ccccc2C(=O)N1CCc1noc(-c2ccc(CN3CCCCCC3)s2)n1,inactive,
CC(C)(C)c1cc(/C=C2\SC(N)=NC2=O)cc(C(C)(C)C)c1O,inactive,
C[C@]12CC[C@@H]3c4ccc(O)cc4CC[C@H]3[C@@H]1CC[C@H]2O,inactive,
CC(=O)N1CCN(c2ccc(OC[C@H]3CO[C@](Cn4ccnc4)(c4ccc(Cl)cc4Cl)O3)cc2)CC1,,29.4 µM (active)
CCCC(=O)OCCC(C)C,inactive,
Cc1cc(F)ccc1-c1cc(N2CC[C@@H](O)[C@H]2CO)ncc1N(C)C(=O)C(C)(C)c1cc(C(F)(F)F)cc(C(F)(F)F)c1,,13.3 µM (active)
CCCCCCCCCCCC[N+](C)(C)C,,21.8 µM (active)
O=C1CCC(C2CCCCC2)CC1,,29.6 µM (active)
O=C(Nc1ccc(Cl)cc1)Nc1ccc(Cl)c(Cl)c1,,2.52 µM (active)
Cc1cn([C@H]2C[C@H](N=[N+]=[N-])[C@@H](CO)O2)c(=O)[nH]c1=O,inactive,
c1ccc2ccccc2c1,inactive,
O=c1c(-c2ccc(O)cc2)coc2cc(O)cc(O)c12,inactive,
CC(C)(c1cc(Br)c(O)c(Br)c1)c1cc(Br)c(O)c(Br)c1,,6.45 µM (active)
